Common to all, as to experiment: NCI-60 one-dose screen, 48 h (100 = growth as untreated, 0 = no growth, -100 = all killed)
Holding throughout (settings): 10 µM unless noted

The subject of test [1] is HCT-15 colon.
For test [2], the system named is HT29 colon.
The test system of test [3] is SNB-75 CNS.
In test [4] the test system is SNB-19 CNS.
For test [5], the system named is U251 CNS.
For test [6], the system named is PC-3 prostate.
For test [7], the system named is SK-MEL-5 melanoma.
For test [8], the system named is UACC-62 melanoma.
Test [9] concerns LOX IMVI melanoma.
Test [10] relates to SK-MEL-28 melanoma.

For 26 compounds, growth results are on record in PubChem BioAssay (NCI).

The panel holds about 83,000 compounds, 20% with a hit somewhere; the sample as a whole holds those more often.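 Treatment: one concentration, 48 hours, 96-well format. Scoring: percent growth, with anything below 10 considered active.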 Values without a mark were called inactive. Calls of active or inactive are those of the source.

As to `Cc1nn(-c2ccccc2)c2nc(C)n(C(=O)N/N=C/c3cccc([N+](=O)[O-])c3)c(=O)c12`, the growth was 63.5% in test [1]; 88.6% in test [2]; 75.4% in test [3]; 94.1% in test [4]; 93.1% in test [5]; 92.9% in test [6]. Also, the growth in [7] was 90.7%; in test [8], 73.5%; in [9], 82.7%; in test [10], 97.8%.

Turning to `O=C(N/N=C/c1c[nH]c2ccccc12)Nc1ccccc1Cl`, the growth in [1] was 7.73% (active); in test [2] it was -24.2% (active); in [3] it was 5.18% (active); in test [4], 32.8%; in [5], 13.7%; in test [6], 26.5%. The growth is -38.6% (active) in test [7], 11.4% in test [8], -45.1% (active) in [9] and 39.7% in test [10].

For `CC1CCc2c(sc3nc(SCC(=O)c4cccc([N+](=O)[O-])c4)n(-c4ccccc4)c(=O)c23)C1` (stereo not given), the growth is 73.6% in test [1]; 67.9% in test [2]; 85.8% in test [3]; 59% in test [4]; 17.6% in [5]; 82.1% in test [6]. The growth in [7] was 82.6%; in [8], 91.9%; in [9], 53.7%; in test [10] it was 101%.

On to `C=CCSc1nnc(-c2c(C)nc3sccn23)o1`, for which the growth in [1] is 92.7%; in test [2], 96.1%; in [3], 69.1%; in test [4], 82.7%; in test [5], 88%; in [6], 88.9%. Further, the growth was 95.5% in [7], 74.4% in test [8], 95.5% in test [9] and 96.7% in test [10].

Regarding `N#C/C(=C/c1ccc([N+](=O)[O-])cc1)c1nnc(NC(=O)c2ccc(-n3c(=O)[nH]c4ccccc4c3=O)cc2)s1`, the growth in [1] is 93.3%; in [2] it was 110%; in test [3], 110%; in test [4] it was 87.1%; in test [5] it was 89.5%; in test [6], 90.9%. In addition, the growth in [7] is 99%; in test [8] it was 99.2%; in test [9], 90.5%; in [10] it was 100%.

For the compound `Cc1nc(Nc2ccccn2)sc1C1=NNC(c2ccccc2F)C1` (stereo not given), the growth is 20.8% in test [1]; 30.4% in [2]; 62.3% in [3]; 56.1% in test [4]; 51% in test [5]; 58.5% in test [6]. Besides, the growth in test [7] was 48.7%; in test [8], 29.4%; in test [9], 31.5%; in [10], 65.9%.

On to `COc1ccc(N=Nc2c(N)nn3c(-c4cc5ccccc5oc4=O)ccnc23)cc1`, for which the growth is 64.9% in test [1]; 50.7% in [2]; 33.6% in [3]; 19.8% in test [4]; 28.5% in [5]; 70.7% in [6]. The growth is 24% in [7], 47.7% in test [8], 57.2% in test [9] and 45.4% in [10].

For the compound `Nc1cc(-c2c[nH]c3ccc(Br)cc23)nc2cc(-c3c[nH]c4ccccc34)nn12`, the growth in test [1] was -67% (active); in [2] it was -54.8% (active); in [3], -11% (active); in [4], -77.6% (active); in [5] it was -83.3% (active); in test [6], -21.1% (active). Moreover, the growth was -96.4% (active) in test [7], -89.4% (active) in test [8], -86.8% (active) in [9] and -98.5% (active) in test [10].

Regarding `C=CCSc1nnc(-c2ccc(-c3nc4ccc(Cl)cc4[nH]3)cc2)o1`, the growth was 28% in test [1]; 32.1% in test [2]; 45.9% in test [3]; 76.1% in test [4]; 47.3% in test [5]; 63.2% in test [6]. In addition, the growth in [7] was 35.9%; in test [8] it was 39.4%; in test [9] it was 39.4%; in [10], 60%.

With `COc1ccc(C(=O)C[n+]2cccc3c4ccccc4ccc32)cc1`, the growth is 87.5% in test [1]; 20.4% in test [2]; 82.1% in [3]; 31.4% in test [4]; 28.2% in [5]; 27.5% in test [6]. In addition, the growth is -31.4% (active) in test [7], 55.7% in test [8], 46.1% in test [9] and 67% in test [10].

Turning to `Nc1cc(-c2c[nH]c3ccc(Cl)cc23)nc2cc(-c3c[nH]c4ccccc34)nn12`, the growth in test [1] is -87.1% (active); in [2], -59.7% (active); in test [3] it was 19.4%; in test [4], -59.5% (active); in test [5] it was -74.4% (active); in [6], -12% (active). Also, the growth is -87% (active) in [7], -82.7% (active) in [8], -94.6% (active) in [9] and -66.9% (active) in test [10].

For the compound `CC1CCc2c(sc3nc(SCC(=O)c4cccc(Br)c4)n(-c4ccccc4)c(=O)c23)C1` (stereo not given), the growth was 41% in test [1]; 21.6% in [2]; 54.9% in [3]; 64.8% in [4]; -25.5% (active) in [5]; 56.6% in test [6]. The growth in test [7] is 66%; in [8], 89.8%; in [9], 45.2%; in [10], 73.5%.

Turning to `COC(=O)c1c(C(=O)OC)c2c3ccccc3c3ccccc3n2c1C(=O)C(C)(C)C`, the growth in [1] was 46.6%; in [2], 71.9%; in test [3] it was 83.5%; in test [4], 96.2%; in test [5] it was 85.3%; in test [6], 35.3%. For the same compound, the growth in test [7] is 46.8%; in test [8] it was 50.1%; in test [9] it was 81.4%; in [10], 92.5%.

`O=C(Nc1nc2ccccc2s1)Nc1ccccc1Cl`: the growth in test [1] was 94.3%; in test [2], 98.5%; in test [3], 20.4%; in test [4] it was 70.4%; in test [5], 55.7%; in test [6] it was 85.3%. Moreover, the growth is 95.3% in test [7], 93.8% in test [8], 79.4% in test [9] and 102% in [10].

In the case of `COc1ccc(-c2cc(C)nc3[nH]c(=O)sc23)cc1`, the growth was 88.1% in test [1]; 93.3% in [2]; -4.05% (active) in test [3]; 53.6% in test [4]; 9.93% (active) in test [5]; 81.3% in test [6]. Further, the growth in test [7] was 80.4%; in [8], 60.9%; in [9], 45.9%; in [10], 89.8%.

On to `O=C(NN1C(=O)/C(=C/C=C/c2ccc([N+](=O)[O-])o2)SC1=S)c1ccc([N+](=O)[O-])cc1`, for which the growth in [1] is -85.4% (active); in test [2] it was -80.3% (active); in test [3], -91.1% (active); in [4], -100% (active); in test [5], -89.4% (active); in test [6], -72.5% (active). Moreover, the growth in [7] is -100% (active); in test [8], -99.6% (active); in [9] it was -97.1% (active); in [10], -99% (active).

As for `Cc1ccc2nc(COc3ccc(C(=O)NNC(=O)Nc4ccc(Cl)c(C(F)(F)F)c4)cc3)[nH]c2c1`, the growth was 97.2% in test [1]; 75.9% in [2]; 94.1% in test [3]; 24.9% in test [4]; -1.34% (active) in test [5]; 18.1% in test [6]. Also, the growth was 35.3% in test [7], 40.1% in test [8], 69.1% in [9] and -35.4% (active) in test [10].

Consider `CCOC(=O)/C(F)=C/C1CC1C1CCN(C(=O)OC(C)(C)C)CC1` (stereo not given), for which the growth was 89.2% in test [1]; 77.9% in test [2]; 93.9% in test [3]; 96.5% in test [4]; 99.8% in test [5]; 96.3% in [6]. The growth in test [7] was 69.3%; in test [8], 93.6%; in test [9], 103%; in test [10], 119%.

Take `Nc1nn2c(-c3cc4ccccc4oc3=O)ccnc2c1N=Nc1ccccc1`: the growth is 82.5% in [1]; 124% in test [2]; 40% in [3]; 4.86% (active) in [4]; 6.17% (active) in [5]; 82.5% in test [6]. For the same compound, the growth in [7] was 67.6%; in [8] it was 92.7%; in test [9] it was 34%; in [10], 90.2%.

Consider `NNc1ncnc2sc3c(c12)CCN(Cc1ccccc1)C3`, for which the growth is 32.9% in [1]; 20.7% in [2]; 80.7% in [3]; 69.4% in test [4]; 51.4% in test [5]; 59.5% in [6]. In addition, the growth in [7] was 48%; in [8] it was 53.1%; in test [9], 39.7%; in test [10], 73%.

Consider `Cc1ccc(Cl)cc1NC(=O)N/C(N)=N/c1nc2ccccc2s1`, for which the growth in test [1] is -22.4% (active); in test [2] it was -69.5% (active); in [3] it was -4.17% (active); in test [4], 12.5%; in test [5], -43.8% (active); in [6] it was 2.99% (active). Besides, the growth in test [7] was -56.9% (active); in test [8], -11.4% (active); in [9] it was -83.3% (active); in [10], 19.6%.

As to `CC[C@]12C=CCN3CC[C@]4(C(=C(C(=O)OC)C1)Nc1cc(OC)c([C@@H]5[C@H]6O[C@H]6[C@@]6(CC)CC(C(=O)OC)=C7Nc8cc(O)ccc8[C@@]78CCN5[C@@H]68)cc14)[C@@H]32`, the growth in test [1] is -77.2% (active); in test [2], -27.1% (active); in [3], 27.3%; in test [4], 21.6%; in test [5], -38.2% (active); in [6], 13.5%. Further, the growth is -96.1% (active) in [7], -71.9% (active) in [8], -94.5% (active) in test [9] and -21.8% (active) in test [10].

Regarding `COc1ccc([C@H]2C(C(=O)c3ccc(Cl)cc3)C3(N[C@@H]2c2ccccc2)C(=O)Nc2ccccc23)cc1` (stereo not given in full), the growth in test [1] was 16.4%; in test [2], 9.82% (active); in test [3], 35%; in test [4], 42.2%; in [5], 36.5%; in test [6], 36.9%. The growth is 26% in [7], 9.8% (active) in test [8], 12.2% in [9] and 49.7% in [10].

As for `O=c1[nH]c2ccccc2cc1COc1ccc(Nc2nccc(-c3ccc(Cl)cc3)n2)cc1`, the growth in [1] was 101%; in [2], 105%; in test [3], 60.5%; in [4] it was 93.4%; in test [5] it was 86.5%; in test [6], 106%. Besides, the growth is 99.1% in [7], 94.4% in test [8], 96% in test [9] and 105% in test [10].

For the compound `O=C(Nc1ccc(-c2ccc3c(c2)NC(=O)/C3=C\c2ccc[nH]2)cc1)Nc1cccc(Cl)c1`, the growth in test [1] was -32.5% (active); in [2], -61.5% (active); in test [3], 16.6%; in test [4], 19.8%; in [5] it was -52.4% (active); in test [6], 13.5%. Also, the growth in test [7] was -45.7% (active); in test [8] it was -36.3% (active); in [9] it was -88.4% (active); in test [10] it was -4.21% (active).

Consider `O=C1NC(=S)/C(=C/c2cn(-c3ccccc3)nc2-c2ccccc2)S1`, for which the growth in [1] is 20%; in test [2], 22.9%; in [3], 80.7%; in test [4] it was 14.3%; in test [5] it was 14.6%; in [6] it was 34.9%. Besides, the growth was -42.3% (active) in [7], 6.83% (active) in test [8], 28.9% in test [9] and 20.5% in test [10].
